Data from PubChem BioAssay (EPA / NIEHS).
Results filed as inconclusive are left out. Calls of active or inactive are those of the source. Rule for the calls: active = hit-call score of the fitted dose curve at least 0.9, where 1 is the maximum; inconclusive = response in the unintended direction; inactive = score below 0.9.

target: Androgen Receptor/SRC-1 Co-activator, AR (gene 367) (UniProt P10275); experiment: OT_AR_ARSRC1_0960: Odyssey Thera (OT) 16-hour HEK293T Protein-Complementation Assay for Androgen Receptor/SRC-1 Co-activator (AID 2283353);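 note: actives raise the signal above DMSO so potency reflects increased AR and SRC-1 complex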
Sequence (P10275 whole entry, looked up, the tested form may be a part): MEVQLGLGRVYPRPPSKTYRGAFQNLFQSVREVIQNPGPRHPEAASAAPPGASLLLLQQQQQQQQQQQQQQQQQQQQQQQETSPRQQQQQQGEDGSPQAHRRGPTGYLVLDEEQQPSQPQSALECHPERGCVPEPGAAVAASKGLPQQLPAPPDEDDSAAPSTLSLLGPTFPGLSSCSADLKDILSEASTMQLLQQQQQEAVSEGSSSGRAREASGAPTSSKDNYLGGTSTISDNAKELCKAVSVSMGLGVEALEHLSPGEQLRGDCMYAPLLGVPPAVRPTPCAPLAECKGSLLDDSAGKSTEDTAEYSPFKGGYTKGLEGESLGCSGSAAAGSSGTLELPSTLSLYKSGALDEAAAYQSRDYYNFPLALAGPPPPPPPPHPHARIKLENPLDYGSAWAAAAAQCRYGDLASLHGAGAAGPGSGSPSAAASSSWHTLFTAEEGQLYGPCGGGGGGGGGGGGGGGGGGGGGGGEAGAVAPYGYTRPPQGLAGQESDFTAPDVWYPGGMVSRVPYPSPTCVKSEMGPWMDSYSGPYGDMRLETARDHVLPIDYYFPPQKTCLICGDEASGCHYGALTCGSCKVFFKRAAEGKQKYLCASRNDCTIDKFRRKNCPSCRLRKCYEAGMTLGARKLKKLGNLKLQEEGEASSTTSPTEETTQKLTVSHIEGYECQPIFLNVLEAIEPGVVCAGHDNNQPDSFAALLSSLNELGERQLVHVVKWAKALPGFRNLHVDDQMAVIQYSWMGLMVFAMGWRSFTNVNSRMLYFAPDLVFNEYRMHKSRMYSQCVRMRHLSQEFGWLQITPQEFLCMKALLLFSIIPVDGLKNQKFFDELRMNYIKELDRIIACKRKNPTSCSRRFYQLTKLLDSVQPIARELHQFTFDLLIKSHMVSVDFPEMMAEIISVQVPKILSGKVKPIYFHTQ
In short: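 Sixteen-hour cell assay: Venus halves fused to AR and SRC-1 in HEK293T report binding. Images at 488/635 nm give an N/C ratio in the 488 nm channel over ≥400 cells, analysed as signal increase over DMSO.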

Compound | outcome
O=c1c(-c2ccc(O)cc2)coc2cc(O)ccc12 | inactive
CC(=O)CC(C)(C)O | inactive
c1ccc2c(c1)ccc1ccccc12 | inactive
N#C[C@@H]1CC(F)(F)CN1C(=O)CNC1CC2CCC(C1)N2c1ncccn1 (stereo partly drawn) | inactive

target: Androgen Receptor/SRC-1 Co-activator, AR (gene 367) (UniProt P10275); experiment: OT_AR_ARSRC1_0480: Odyssey Thera (OT) 8-hour HEK293T Protein-Complementation Assay for Androgen Receptor/SRC-1 Co-activator (AID 2283354);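 note: hits raise the complementation signal above DMSO so AC50 marks enhancers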
In short: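 Reconstituted split-Venus YFP signal from AR–SRC-1 interaction, read by imaging 8 h post-dose in stable HEK293T lines. The 488 nm nucleus-to-cytoplasm ratio (≥400 cells/image) was fitted upward against DMSO.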

Compound | outcome
O=c1c(-c2ccc(O)cc2)coc2cc(O)ccc12 | inactive
CC(=O)CC(C)(C)O | inactive
c1ccc2c(c1)ccc1ccccc12 | inactive
N#C[C@@H]1CC(F)(F)CN1C(=O)CNC1CC2CCC(C1)N2c1ncccn1 (stereo partly drawn) | inactive
